Experimental data as given in PubChem BioAssay (NCI).
This is part of a sample that, as a whole, favours compounds with a hit. Of some 79,000 tested, about 15% had one in any assay. Unmarked numbers belong to inactive results. Calls of active or inactive are those of the source. No stated cut-off is given here; in the data, active means growth inhibition above about 70%; inactive means the rest.

Columns and labels:
[1] = NCI Yeast Anticancer Drug Screen. Data for the rad50 strain (AID 155);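 further: 0% = growth of vehicle-only cultures of the same strain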; conditions: S. cerevisiae rad50 strain growth inhibition, stronger effect = higher value
Method in brief: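 Yeast carrying a defined DNA repair defect were exposed to test compounds, and growth was compared with vehicle-treated controls to give percent inhibition.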

[2] = NCI Yeast Anticancer Drug Screen. Data for the mec2-1 strain (AID 157); conditions: S. cerevisiae mec2-1 strain, stronger effect = higher value
Method in brief: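 Test agents were screened against the mec2-1 yeast strain, with defined DNA repair or cell cycle alteration. Growth was scored as inhibition against vehicle-only controls.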

[3] = NCI Yeast Anticancer Drug Screen. Data for the sgs1 mgt1 strain (AID 161);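 further: 0% = growth of cultures given vehicle only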; conditions: S. cerevisiae sgs1 mgt1 strain, stronger effect = higher value
Method in brief: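 Genetically altered yeast, compound exposure, growth inhibition relative to vehicle.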

[4] = NCI Yeast Anticancer Drug Screen. Data for the cln2 rad14 strain (AID 165);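 further: 0% = growth equal to vehicle treated cultures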; conditions: S. cerevisiae cln2 rad14 strain, stronger effect = higher value
Method in brief: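 Growth of compound-exposed yeast (cln2 rad14 genotype) measured and expressed as inhibition relative to vehicle.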

[5] = NCI Yeast Anticancer Drug Screen. Data for the bub3 strain (AID 167); conditions: S. cerevisiae bub3 mutant strain, stronger effect = higher value
Method in brief: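 Compounds were applied to a genetically altered yeast strain carrying a cell-cycle control defect. Growth inhibition was scored against vehicle-treated controls.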

[6] = NCI Yeast Anticancer Drug Screen. Data for the mlh1 rad18 strain (AID 175); conditions: S. cerevisiae mlh1 rad18 strain growth inhibition, stronger effect = higher value
Method in brief: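 In this whole-cell yeast screen, a strain with altered DNA damage repair is challenged with compound, and its growth is measured against matched vehicle-treated controls.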

[7] = at 5.0 µM (retest, dose inferred, filed as 0.5)
[8] = at 50.0 µM (retest, dose inferred, filed as 5.0)

SMILES	growth inhibition [1, 7]	growth inhibition [1, 8]	growth inhibition ([1]; at 50.0 µM)	growth inhibition [2, 7]	growth inhibition [2, 8]	growth inhibition ([2]; at 50.0 µM)	growth inhibition [3, 7]	growth inhibition [3, 8]	growth inhibition ([3]; at 50.0 µM)	growth inhibition [4, 7]	growth inhibition [4, 8]	growth inhibition ([4]; at 50.0 µM)	growth inhibition [5, 7]	growth inhibition [5, 8]	growth inhibition ([5]; at 50.0 µM)	growth inhibition [6, 7]	growth inhibition [6, 8]	growth inhibition ([6]; at 50.0 µM)
ClCc1ccccc1Cc1ccccc1	18%	82% (active)	98.6% (active)	21%	63%	95.2% (active)	27%	83% (active)	97.8% (active)	-1%	35%	94.5% (active)	-5%	58%	97.6% (active)	35%	85% (active)	98% (active)
COc1ccc2c(C)c(N=C=S)c(=O)oc2c1	35%	79% (active)	60.2%	13%	78% (active)	69%	34%	81% (active)	48%	6%	33%	1.75%	29%	87% (active)	89% (active)	42%	89% (active)	74.7% (active)
Cn1c(C2CCC(=O)N2Cc2ccccc2)n[nH]c1=S (stereo not given)	1%	0%	55.5%	-1%	-3%	22.4%	4%	-2%	74.4% (active)	2%	3%	-1.85%	3%	-2%	62.5%	1%	-4%	89.5% (active)
C[Si](C)c1cccc(Cl)c1	2%	5%	0.25%	0%	4%	0.45%	-1%	-3%	6.9%	8%	6%	13.8%	1%	0%	7.55%	-29%	1%	-0.75%
O=P(N=P(c1ccccc1)(c1ccccc1)c1ccccc1)(c1ccccc1)c1ccccc1	70% (active)	96% (active)	88% (active)	60%	99% (active)	91.6% (active)	49%	99% (active)	79% (active)	40%	98% (active)	92.5% (active)	62%	99% (active)	87.2% (active)	71% (active)	98% (active)	88.7% (active)
Nc1ncc2ccccc2c1-c1ccc(NC(=O)CCCl)cc1	-1%	36%	70% (active)	-3%	40%	14.8%	-2%	39%	31.6%	-1%	23%	-4.85%	6%	59%	21.6%	-2%	55%	45%
COC(=O)c1cn(NS(=O)(=O)c2ccc(OC)cc2)cc1C(=O)OC	-6%	8%	16.4%	-5%	4%	6.65%	-6%	14%	29.8%	-1%	0%	33.9%	-5%	8%	-1.9%	-5%	6%	20.9%
Cc1cc(C(O)(C(F)(F)F)C(F)(F)F)c(I)c(C(O)(C(F)(F)F)C(F)(F)F)c1	100% (active)	100% (active)	97.3% (active)	99% (active)	100% (active)	99.2% (active)	99% (active)	100% (active)	99.2% (active)	98% (active)	99% (active)	89.8% (active)	99% (active)	99% (active)	98.7% (active)	99% (active)	99% (active)	98.5% (active)
O=C(Cc1nc2ccc(Cl)cc2nc1CC(=O)c1ccccc1)c1ccccc1	10%	96% (active)	95.2% (active)	2%	93% (active)	85.5% (active)	-2%	94% (active)	61.7%	-5%	92% (active)	67.3%	-1%	97% (active)	77.5% (active)	7%	96% (active)	96.3% (active)
CN(C)C(N)=NC#N	25%	47%	73.2% (active)	22%	86% (active)	75.7% (active)	27%	96% (active)	51.2%	20%	54%	9.65%	29%	95% (active)	65.2%	33%	71% (active)	67%
CCCCCCCCCCCCCCCC[N+](C)(C)CCCCCC(=O)OC	99% (active)	99% (active)	98.9% (active)	100% (active)	100% (active)	99.1% (active)	100% (active)	100% (active)	99% (active)	99% (active)	99% (active)	97.4% (active)	100% (active)	100% (active)	98.5% (active)	100% (active)	100% (active)	98.7% (active)
Fc1ccc(CSC(=S)Nc2ccc(F)cc2)cc1	5%	29%	69.5%	0%	16%	47.6%	2%	29%	68.3%	-9%	-4%	32.5%	-6%	8%	27.6%	-3%	19%	78.7% (active)
CC(=O)OCc1cc2c(s1)C(=O)c1sccc1C2=O	21%	83% (active)	49.6%	8%	67%	81% (active)	12%	15%	88.8% (active)	11%	21%	86.2% (active)	41%	60%	88.7% (active)	24%	89% (active)	89% (active)
COc1ccc2cc(C3CCCC3(C)CC(=O)O)ccc2c1 (stereo not given)	7%	11%	57.2%	11%	10%	39.9%	4%	8%	62.1%	3%	7%	11.1%	2%	2%	3.85%	1%	9%	64.5%
Cc1ccc(C2=C(C#N)C(c3ccccc3)C(C#N)=C(N)O2)cc1 (stereo not given)	57%	95% (active)	97.5% (active)	53%	99% (active)	98.5% (active)	71% (active)	98% (active)	97.8% (active)	35%	99% (active)	98.9% (active)	48%	98% (active)	97.9% (active)	59%	98% (active)	98.5% (active)
O=C(/C=C/c1cccc2ccccc12)c1cccc([N+](=O)[O-])c1	11%	-10%	12.3%	-25%	-15%	-4.05%	-2%	2%	14.3%	7%	5%	0%	-8%	-12%	-5.2%	-12%	-51%	-5.35%
CCOc1nc(N)nc(C)c1N=Nc1ccc(Br)cc1	9%	90% (active)	70.2% (active)	0%	32%	2.6%	4%	72% (active)	22.2%	4%	30%	-9.65%	4%	88% (active)	75.9% (active)	17%	98% (active)	35.1%
Cc1cc2c(c([N+](=O)[O-])c1C)C(=O)C(Br)=C(N)C2=O	95% (active)	98% (active)	93.5% (active)	79% (active)	99% (active)	97.8% (active)	96% (active)	17%	98.8% (active)	45%	98% (active)	98.3% (active)	87% (active)	96% (active)	94% (active)	93% (active)	99% (active)	98% (active)
CC1C=CC(C)C2C(=O)C3C(C)C=CC(C)C3C(=O)C12 (stereo not given)	0%	-7%	-10.3%	6%	14%	-6.45%	-1%	9%	3.65%	18%	23%	38.5%	-12%	0%	18.9%	1%	-7%	8.9%
O=C(O/N=C(/Cc1ccccc1)c1ccccc1)c1ccccc1	-15%	63%	90.3% (active)	-10%	72% (active)	28.1%	-1%	76% (active)	88.8% (active)	-6%	92% (active)	43.6%	-17%	66%	18.4%	3%	87% (active)	93.2% (active)
